From PubChem BioAssay (NCI)
Compounds without any hit were thinned out: in the full panel of roughly 83,000, 20% have a hit.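 Treatment: one concentration, 48 hours, 96-well format. Scoring: percent growth, with anything below 10 considered active.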 Active and inactive are the calls of the source.

Experiments:
Test in all cases: NCI-60 one-dose screen, 48 h (100 = growth as untreated, 0 = no growth, -100 = all killed)
Conditions in all cases: 10 µM unless noted
DU-145 prostate = system: DU-145 prostate
K-562 leukemia = system: K-562 leukemia
MALME-3M melanoma = system: MALME-3M melanoma
MDA-MB-231 breast = system: MDA-MB-231 breast
RXF 393 renal = system: RXF 393 renal
SF-268 CNS = system: SF-268 CNS
SF-295 CNS = system: SF-295 CNS
SF-539 CNS = system: SF-539 CNS
UACC-257 melanoma = system: UACC-257 melanoma
M14 melanoma = system: M14 melanoma
HCT-15 colon = system: HCT-15 colon
HT29 colon = system: HT29 colon
SNB-75 CNS = system: SNB-75 CNS
SNB-19 CNS = system: SNB-19 CNS
U251 CNS = system: U251 CNS
PC-3 prostate = system: PC-3 prostate
SK-MEL-5 melanoma = system: SK-MEL-5 melanoma
UACC-62 melanoma = system: UACC-62 melanoma
LOX IMVI melanoma = system: LOX IMVI melanoma
SK-MEL-28 melanoma = system: SK-MEL-28 melanoma

Measured: growth

Fc1ccc(-c2ccnc3nc(-c4ccncc4)nn23)cc1
inactive: DU-145 prostate 101% | K-562 leukemia 98.1% | MALME-3M melanoma 114% | MDA-MB-231 breast 113% | RXF 393 renal 105% | SF-268 CNS 97.1% | SF-295 CNS 111% | SF-539 CNS 101% | UACC-257 melanoma 111% | M14 melanoma 107% | HCT-15 colon 103% | HT29 colon 97.3% | SNB-75 CNS 90.1% | SNB-19 CNS 112% | U251 CNS 104% | PC-3 prostate 97.2% | SK-MEL-5 melanoma 106% | UACC-62 melanoma 116% | LOX IMVI melanoma 100% | SK-MEL-28 melanoma 111%

O=C(O)Cn1ccc2ccccc21
inactive: DU-145 prostate 119% | K-562 leukemia 93.4% | MALME-3M melanoma 96.7% | MDA-MB-231 breast 88.8% | RXF 393 renal 114% | SF-268 CNS 115% | SF-295 CNS 113% | SF-539 CNS 92.8% | UACC-257 melanoma 113% | M14 melanoma 93.2% | HCT-15 colon 111% | HT29 colon 106% | SNB-75 CNS 91.1% | SNB-19 CNS 98.9% | U251 CNS 108% | PC-3 prostate 101% | SK-MEL-5 melanoma 98.7% | UACC-62 melanoma 104% | LOX IMVI melanoma 91.8% | SK-MEL-28 melanoma 134%

O=C1CC2(O)CSc3nc(=O)cc(n32)N1 (stereo not given)
inactive: DU-145 prostate 115% | K-562 leukemia 111% | MALME-3M melanoma 99.8% | MDA-MB-231 breast 100% | RXF 393 renal 110% | SF-268 CNS 112% | SF-295 CNS 88.8% | SF-539 CNS 104% | UACC-257 melanoma 99.2% | M14 melanoma 101% | HCT-15 colon 96.5% | HT29 colon 103% | SNB-75 CNS 98.4% | SNB-19 CNS 91.6% | U251 CNS 97.2% | PC-3 prostate 93.9% | SK-MEL-5 melanoma 99.5% | UACC-62 melanoma 102% | LOX IMVI melanoma 103% | SK-MEL-28 melanoma 104%

ClCc1cccc(CSc2ncnc3c2ncn3Cc2cccc(CCl)c2)c1
inactive: DU-145 prostate 50.4% | K-562 leukemia 14.2% | MALME-3M melanoma 41.7% | MDA-MB-231 breast 12% | SF-268 CNS 17% | SF-295 CNS 92% | SF-539 CNS 58.2% | UACC-257 melanoma 42.5% | HCT-15 colon 20.7% | HT29 colon 13.2% | SNB-19 CNS 45.6% | PC-3 prostate 49.8% | SK-MEL-5 melanoma 20.2% | SK-MEL-28 melanoma 27.4%
active: RXF 393 renal -20.2% | M14 melanoma -71.8% | SNB-75 CNS -13.8% | U251 CNS -69.8% | UACC-62 melanoma 6.23% | LOX IMVI melanoma -8.54%

COc1ccc(-c2nsc3c2NC(=O)CC3c2cccc(F)c2)cc1 (stereo not given)
inactive: DU-145 prostate 53.7% | K-562 leukemia 13.9% | MALME-3M melanoma 42.7% | MDA-MB-231 breast 44.7% | RXF 393 renal 50.9% | SF-268 CNS 62% | SF-295 CNS 61.5% | SF-539 CNS 54.7% | UACC-257 melanoma 65.7% | M14 melanoma 32.6% | HCT-15 colon 23% | HT29 colon 10.4% | SNB-75 CNS 68.5% | SNB-19 CNS 82.7% | U251 CNS 45.6% | PC-3 prostate 49.4% | SK-MEL-5 melanoma 32.5% | UACC-62 melanoma 48.5% | LOX IMVI melanoma 50.9% | SK-MEL-28 melanoma 65.4%

O=C(Nc1ccc(Oc2ccc(NC(=O)Nc3ccccc3Cl)cc2)cc1)Nc1ccccc1Cl
active: RXF 393 renal -15.8% | PC-3 prostate 1.99% | SK-MEL-28 melanoma -17.7%
inactive: DU-145 prostate 24.2% | K-562 leukemia 33.6% | MALME-3M melanoma 66.7% | MDA-MB-231 breast 72.3% | SF-268 CNS 40.3% | SF-295 CNS 71.2% | SF-539 CNS 62.8% | UACC-257 melanoma 60.5% | M14 melanoma 65% | HCT-15 colon 38.9% | HT29 colon 45.9% | SNB-75 CNS 58.2% | SNB-19 CNS 115% | U251 CNS 24.6% | SK-MEL-5 melanoma 62.5% | UACC-62 melanoma 45.9% | LOX IMVI melanoma 48.5%

COc1cccc(Cn2c(-c3nonc3NC(C)=O)nc3ccccc32)c1
inactive: DU-145 prostate 13.8% | K-562 leukemia 13.9% | MALME-3M melanoma 42.3% | MDA-MB-231 breast 46.1% | SF-268 CNS 59.5% | SF-295 CNS 15% | SF-539 CNS 36.7% | UACC-257 melanoma 52.7% | M14 melanoma 14.1% | HCT-15 colon 34.9% | HT29 colon 21.5% | SNB-75 CNS 10.1% | SNB-19 CNS 71.3% | U251 CNS 27.1% | PC-3 prostate 21.4% | SK-MEL-5 melanoma 28.4% | UACC-62 melanoma 45.2% | LOX IMVI melanoma 50.2% | SK-MEL-28 melanoma 57.3%
active: RXF 393 renal -17%

CCCCn1cnc(-c2cc(-c3ccccc3)cc(C(F)(F)F)c2)n1
inactive: DU-145 prostate 106% | K-562 leukemia 95.9% | MALME-3M melanoma 89.6% | MDA-MB-231 breast 106% | RXF 393 renal 99.9% | SF-268 CNS 104% | SF-295 CNS 102% | SF-539 CNS 103% | UACC-257 melanoma 96.7% | M14 melanoma 98% | HCT-15 colon 104% | HT29 colon 101% | SNB-75 CNS 98.9% | SNB-19 CNS 98.6% | U251 CNS 97.7% | PC-3 prostate 82.7% | SK-MEL-5 melanoma 101% | UACC-62 melanoma 90.3% | LOX IMVI melanoma 105% | SK-MEL-28 melanoma 109%

CC(=O)Nc1nonc1-c1nc2ccccc2n1Cc1ccc(C(C)(C)C)cc1
inactive: DU-145 prostate 79.9% | K-562 leukemia 30.2% | MALME-3M melanoma 90.5% | MDA-MB-231 breast 92.8% | RXF 393 renal 65.8% | SF-268 CNS 67.2% | SF-295 CNS 79.6% | SF-539 CNS 89% | UACC-257 melanoma 92% | M14 melanoma 92% | HCT-15 colon 90.4% | HT29 colon 74.1% | SNB-75 CNS 50.2% | SNB-19 CNS 80.1% | U251 CNS 75.7% | PC-3 prostate 28.6% | SK-MEL-5 melanoma 79.9% | UACC-62 melanoma 81.6% | LOX IMVI melanoma 63% | SK-MEL-28 melanoma 101%

CCCCCc1c(C)[nH]c(/C=C2\N=C(c3ccc[nH]3)C=C2CC)c1C
active: DU-145 prostate -94.8% | K-562 leukemia -75.8% | MALME-3M melanoma -74.9% | MDA-MB-231 breast -94.3% | RXF 393 renal -91% | SF-268 CNS -75.8% | SF-295 CNS -70.9% | SF-539 CNS -82.7% | UACC-257 melanoma -84.2% | M14 melanoma -96.6% | HCT-15 colon -83.5% | HT29 colon -86.9% | SNB-75 CNS -81.4% | SNB-19 CNS -95.4% | U251 CNS -95.3% | PC-3 prostate -89.3% | SK-MEL-5 melanoma -96.5% | UACC-62 melanoma -97.4% | LOX IMVI melanoma -90.7% | SK-MEL-28 melanoma -97.4%

COc1cc(C2CC(c3ccc(Cl)cc3)=NN2C=O)ccc1OS(=O)(=O)c1ccc(C)cc1 (stereo not given)
inactive: DU-145 prostate 105% | K-562 leukemia 82.1% | MALME-3M melanoma 93.8% | MDA-MB-231 breast 92.5% | RXF 393 renal 97.2% | SF-268 CNS 100% | SF-295 CNS 87.4% | SF-539 CNS 89.6% | UACC-257 melanoma 85.3% | M14 melanoma 84% | HCT-15 colon 89.7% | HT29 colon 99.3% | SNB-75 CNS 91.5% | SNB-19 CNS 86.7% | U251 CNS 91% | PC-3 prostate 94.4% | SK-MEL-5 melanoma 86.3% | UACC-62 melanoma 78.6% | LOX IMVI melanoma 97.2% | SK-MEL-28 melanoma 103%

COc1ccc(OC)c(Nc2nc(-c3c(C)nc4sccn34)cs2)c1
inactive: DU-145 prostate 81.7% | K-562 leukemia 27.8% | MALME-3M melanoma 88.9% | MDA-MB-231 breast 71.1% | RXF 393 renal 83.5% | SF-268 CNS 102% | SF-295 CNS 52.8% | SF-539 CNS 75.7% | UACC-257 melanoma 81% | M14 melanoma 78.6% | HCT-15 colon 73.6% | HT29 colon 73.6% | SNB-75 CNS 78.4% | SNB-19 CNS 96.9% | U251 CNS 89.5% | PC-3 prostate 37.6% | SK-MEL-5 melanoma 18.8% | UACC-62 melanoma 79.6% | LOX IMVI melanoma 83.4% | SK-MEL-28 melanoma 101%

c1ccc2c(c1)cnc1ccccc12
inactive: DU-145 prostate 111% | K-562 leukemia 97.2% | MALME-3M melanoma 127% | MDA-MB-231 breast 108% | RXF 393 renal 88.5% | SF-268 CNS 97.4% | SF-295 CNS 113% | SF-539 CNS 101% | UACC-257 melanoma 103% | M14 melanoma 99.6% | HCT-15 colon 98.4% | HT29 colon 94.6% | SNB-75 CNS 93.6% | SNB-19 CNS 99.2% | U251 CNS 109% | PC-3 prostate 102% | SK-MEL-5 melanoma 98.5% | UACC-62 melanoma 98.9% | LOX IMVI melanoma 104% | SK-MEL-28 melanoma 118%

C[C@@H]1C[C@H](N)C[C@H](c2ccncc2NC(=O)c2ccc(F)c(-c3c(F)cccc3F)n2)C1
active: MALME-3M melanoma -20.6% | UACC-257 melanoma -69.4% | M14 melanoma -30.8% | SK-MEL-5 melanoma -59.8%
inactive: DU-145 prostate 80.4% | K-562 leukemia 11.4% | MDA-MB-231 breast 59.1% | RXF 393 renal 23.2% | SF-268 CNS 58.9% | SF-295 CNS 71.9% | SF-539 CNS 70.2% | HCT-15 colon 52.4% | HT29 colon 10.9% | SNB-75 CNS 40.5% | SNB-19 CNS 69.3% | U251 CNS 42.6% | PC-3 prostate 24.2% | UACC-62 melanoma 25.3% | LOX IMVI melanoma 33.1% | SK-MEL-28 melanoma 12.2%

NC(=O)c1noc(C(=O)c2ccccc2)c1N
inactive: DU-145 prostate 104% | K-562 leukemia 89.5% | MALME-3M melanoma 101% | MDA-MB-231 breast 109% | RXF 393 renal 96.2% | SF-268 CNS 98.4% | SF-295 CNS 98.9% | SF-539 CNS 107% | UACC-257 melanoma 102% | M14 melanoma 110% | HCT-15 colon 89.4% | HT29 colon 83.6% | SNB-75 CNS 95.9% | SNB-19 CNS 90.4% | U251 CNS 85.8% | PC-3 prostate 90.9% | SK-MEL-5 melanoma 97.9% | UACC-62 melanoma 96.6% | LOX IMVI melanoma 98.8% | SK-MEL-28 melanoma 98.6%

COc1ccc(-c2nc(-c3ccccc3OCc3ccccc3OC)nc(C)c2C(C)=O)cc1
inactive: DU-145 prostate 92.8% | K-562 leukemia 81.6% | MALME-3M melanoma 92.5% | MDA-MB-231 breast 64.3% | RXF 393 renal 92.6% | SF-268 CNS 94.7% | SF-295 CNS 91.8% | SF-539 CNS 101% | UACC-257 melanoma 96% | M14 melanoma 84.2% | HCT-15 colon 78.9% | HT29 colon 56.9% | SNB-75 CNS 83.8% | SNB-19 CNS 93.7% | U251 CNS 90.2% | PC-3 prostate 56.8% | SK-MEL-5 melanoma 91.3% | UACC-62 melanoma 54.7% | LOX IMVI melanoma 98.7% | SK-MEL-28 melanoma 101%
